Screening data as filed in PubChem.
ALOX12 inhib – qHTS Assay for Inhibitors of 12-hLO (12-human lipoxygenase) | Polyunsaturated fatty acid lipoxygenase ALOX12 (Homo sapiens), P18054 | Potency, µM (top dose mostly 57.1 µM), without a hit: at the top dose activity change, negative = inhibition, most hits filed as inhibitors | purified 12-hLO, xylenol orange hydroperoxide absorbance | 0.12% of 150,000 active; active = well fitted inhibition curve with a large enough effect; inconclusive = small, poorly fitted or top-dose-only effect; note: potency is the fitted concentration of half-maximal effect; nearly all actives have a fitted effect of over 55% in size
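Xylenol orange chromogenic assay: hydroperoxide from 12hLO oxidises Fe(II), giving red-shifted Fe(III)-XO absorbance. Conditions: 150 nM enzyme, 40 uM arachidonic acid, 25 mM Hepes pH 7.0, 0.01% Triton X-100, 30 min, room temperature.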
ALDH1A1 inh – qHTS Assay for Inhibitors of Aldehyde Dehydrogenase 1 (ALDH1A1). Aldehyde dehydrogenase 1A1 (Homo sapiens), P00352. Purified ALDH1A1, NADH fluorescence, propionaldehyde substrate. Potency, µM (top dose mostly 75.3 µM), without a hit: at the highest dose activity, negative = inhibition, most hits filed as inhibitors. 7.3% of 220,000 active;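 note: potency is the fitted concentration of half-maximal effect; plate controls were no enzyme wells and a reference inhibitor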
Target sequence (P00352 whole entry, looked up): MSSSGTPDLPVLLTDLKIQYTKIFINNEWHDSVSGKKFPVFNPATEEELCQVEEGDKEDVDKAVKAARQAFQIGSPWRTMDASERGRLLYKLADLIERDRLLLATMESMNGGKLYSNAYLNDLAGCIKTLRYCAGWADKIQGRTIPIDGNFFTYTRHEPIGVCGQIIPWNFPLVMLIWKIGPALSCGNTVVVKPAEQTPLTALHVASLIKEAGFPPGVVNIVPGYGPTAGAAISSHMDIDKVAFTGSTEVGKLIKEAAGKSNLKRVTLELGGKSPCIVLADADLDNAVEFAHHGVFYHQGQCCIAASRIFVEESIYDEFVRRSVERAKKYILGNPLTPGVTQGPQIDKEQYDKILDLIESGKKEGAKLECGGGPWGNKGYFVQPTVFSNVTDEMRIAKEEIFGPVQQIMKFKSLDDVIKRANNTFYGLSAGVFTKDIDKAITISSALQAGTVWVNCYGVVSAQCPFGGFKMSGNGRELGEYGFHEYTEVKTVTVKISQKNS
HPGD block – qHTS Assay for Inhibitors of HPGD (15-Hydroxyprostaglandin Dehydrogenase). 15-hydroxyprostaglandin dehydrogenase [NAD(+)] (Homo sapiens), P15428. AID 894, 2007. 4.3% of 150,000 active. Potency, µM, without a hit: at the top dose activity change, negative = inhibition, hits mostly inhibitors. purified HPGD, NADH fluorescence kinetic, PGE2 substrate; note: potency is the fitted concentration of half-maximal effect
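20 nM HPGD preincubated 15 min at room temperature with compound in 50 mM Tris-HCl pH 8, 0.01% Tween 20. Started with 1 mM NAD+ and 30 uM prostaglandin E2; NADH fluorescence (360/450 nm) read 5 times over 30-s intervals, last minus first.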
Lamin A splicing – qHTS Assay for Modulators of Lamin A Splicing | HeLa LMNA splicing GFP/RFP minigene ratio, 48 h | Potency, µM (highest dose often 46.1 µM), inactives show top-dose ratio change, negative = inhibition, hits mostly inhibitors | 0.01% of 200,000 active; active = well fitted inhibition curve with a large enough effect in the signal ratio, with a control signal flat, not every such curve was filed as active; inconclusive = small, poorly fitted or top-dose-only effect, or effect the other way, or a change in a side signal; the % refers to the signal ratio; note: potency is the fitted concentration of half-maximal effect
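S3 HeLa stable clones carrying a lamin A-EGFP splicing minigene plus DsRed2 were seeded at 600 cells/well in Opti-MEM with 2% FBS, pin-dosed and incubated 48 h at 37°C. Acumen cytometry (488 nm) gave the GFP/RFP total-intensity ratio.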
PNC inhibitor – High Content Assay for Compounds that inhibit the Assembly of the Perinucleolar Compartment; activity change (PNC), negative = inhibition, % at 10 µM; 3.1% of 140,000 active; AID 2417, 2010; PC3M PTB-GFP, PNC prevalence imaging, 16 h; stronger effect = lower value;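 active = readout at or below -70, meaning at least 70% loss of cells showing the perinucleolar compartment, a nuclear body marking cancer cells; inconclusive = readout between -30 and a set limit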;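 note: plate controls were DMSO wells for no effect and camptothecin positive control wells for full effect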
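Compounds are pinned in duplicate onto adhered PC3M cells stably expressing GFP-tagged PTB and incubated 16 h at 37 C. Cells are then fixed, nuclei stained with Hoechst, and PNC-positive cells counted.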
* = called active by the depositor; ? = inconclusive; . = no result shown; [ ] = another dose, or the depositor's remark. The list is not random: actives were taken first. Their share in the collection is about 10%. Unless noted, calls come from the whole dose curve; as a rule, active = well fitted inhibition curve with a large enough effect (not every such curve was filed as active); inconclusive = small, poorly fitted or top-dose-only effect, or another doubt; inactive = no such curve, though single readings can be large or run the other way. Unless noted, % is set by controls: 0 for no effect and ±100 for the full control effect.

SMILES | ALOX12 inhib | ALDH1A1 inh | HPGD block | Lamin A splicing | PNC inhibitor
COc1cc(C(=O)NC(=S)NNC(=O)c2cnccn2)cc(OC)c1OC | 0% | -5% | ? | ? | 5
CC(=O)c1ccc(OC(=O)c2cc3ccccc3oc2=O)cc1 | . | 15% | . | 5%[9.22 µM] | .
CCc1ccccc1NC(=O)Cn1ccn(-c2cc(C)cc(C)c2)c(=O)c1=O | . | . | . | 1%[46 µM] | .
CO[C@H]1COC(=O)C/C=C\[C@H](C)[C@@H](OC)COC(=O)[C@@H](C)COC(=O)C/C=C\[C@@H]1C | . | -6%[13.5 µM] | . | . | .
Cc1cccc(N2CSC3=C(C#N)C(c4ccc(C)o4)CC(=O)N3C2)c1 (configuration not stated) | -26% | 8.9µM* | 8.9µM* | 11% | ?
CC(C)c1nn2c(=O)cc(COC(=O)c3cccc(NC(=O)c4cccs4)c3)nc2s1 | . | . | . | -13%[46 µM] | .
COc1cc(C2NC(=O)NC(O)(C(F)(F)F)C2C(=O)c2cccs2)ccc1O (configuration not stated) | -1% | 22µM* | -7% | 1% | 3
CC(C)(SCc1ccccc1)[C@H](N)C(=O)O | -3%[11.4 µM] | 1%[13.5 µM] | 2% | . | .
O=C(OC(C(=O)NCc1cccs1)c1ccccc1F)c1ccco1 (configuration not stated) | 3% | ? | 1% | 6% | 10
CC(C)C[C@H](N)c1nnc(S(=O)(=O)Cc2ccc(F)cc2)o1 | -13% | 1.6µM* | 25µM* | ? | -13
OC(c1ccccc1)c1nc2ccccc2s1 (configuration not stated) | -7% | 7% | 16µM* | 5% | -29
CCOC(=O)CCN1C(=O)[C@H]2[C@H]3[C@H](O)[C@H](O)C/C(=N/NC(=O)OCC)[C@H]3CC[C@@H]2C1=O | . | 5%[13.5 µM] | . | . | .
Cc1cccn2cc(CNC(=O)C3CCCCC3)nc12 | 3% | 2% | ? | -15% | -100*
C[C@@]1(C(NC(=O)c2ccccc2)c2ccc(-c3ccccc3)cc2)C[C@H]1C1CCCCC1 (some centres not stated) | -2% | 6% | -3% | . | .
O=C(Nc1ccc(-c2nnc3n2CCCCC3)cc1)c1ccco1 | 1% | ? | 8.9µM* | 10% | -17
CCOC(=O)Cn1c(=O)n(CC2CCCO2)c2nc(-c3ccccc3F)nc(C(N)=O)c21 (configuration not stated) | . | . | . | 3%[46 µM] | .
CCN(CC)CCCC(C)NC(=O)c1ccc(Cc2nc3ccccc3[nH]2)cc1 (configuration not stated) | -5% | -1% | -1% | . | .
COc1cccc([C@@H]2Oc3ccc(OC)cc3/C(=N/OC[C@@H](O)COCc3ccco3)[C@@H]2O)c1 | . | -7%[13.5 µM] | . | . | .
Cn1c(=O)c([N+](=O)[O-])c(Cl)c2ccccc21 | . | 18µM* | . | ? | .
O/N=C1/CCCSc2ccccc21 | -6% | 14% | 11µM* | 4% | -24
CCCCNCC | -3% | 6% | -2% | . | .
CCNC(=O)CN(C1CCCCC1)S(=O)(=O)c1ccc(F)cc1 | 10% | -2% | -13% | -6% | 11
C=CCC(c1ccccc1)N(C(C)=O)c1ccco1 (configuration not stated) | . | -9% | . | . | .
O=C(c1cccc(S(=O)(=O)NCc2ccccc2)c1)N1CCN(Cc2ccccc2)CC1 | 2% | 18µM* | -10% | ? | 21
Cc1ccccc1NC(=S)NCCc1ccccc1 | ? | ? | 25µM* | ? | ?
CCCN1C(=O)/C(=C/c2c(N3CCNC(=O)C3CC(=O)OC)nc3c(C)cccn3c2=O)SC1=S (configuration not stated) | . | 5µM* | . | . | .
Cc1ccc(NC(=O)CN2C(=O)S/C(=C\c3cc(C)n(-c4cccc(C(=O)O)c4)c3C)C2=O)cc1 | . | 13µM* | . | . | .
Cc1cc2c(cc1S(=O)(=O)Nc1cccc(Cl)c1C)OCCN2C | . | . | . | 0%[46 µM] | .
Fc1ccccc1NC(=S)NCc1ccc2c(c1)OCO2 | -5% | -14% | -16% | -1% | 1
O=C1N=C(N2CCN(c3ccccc3)CC2)S/C1=C/c1cccs1 | -9% | ? | 16µM* | -20% | 76
